Source: PubChem
An excerpt weighted towards active compounds, which were near 21% of everything screened.
Pf growth 48h: inhibits P. falciparum growth in the first generation, 48 h; Potency, µM (titrated, usually from 28.7 µM), hits mostly inhibitors; 310,000 compounds, 5.9% hits; P. falciparum luciferase growth in erythrocytes, 48 h; AID 504832
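A one-generation exposure of luciferase-tagged malaria parasites in RPMI 1640/Albumax erythrocyte culture, 37 C and 5% CO2. Inhibition is inferred from decreased luminescence after adding detection reagent.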
NS1 inh: inhibitors of influenza NS1 protein function; Potency, µM (titrated, usually from 46.1 µM); AID 2326; 270,000 compounds, 0.4% hits; calls by dose curve; note: actives are rising curves; nearly all actives have a fitted effect of over 50% in size
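Growth recovery, yeast-based: influenza A NS1 expressed in S. cerevisiae causes slow growth, and suppressors are detected by OD600. The parent strain without NS1 is used as positive control.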
Shiga inhibitor: inhibitors of Shiga toxin in Vero cells; Vero cells, Shiga toxin protein synthesis inhibition reporter; 290,000 compounds, 9.2% hits; inhibition, % at 38.7 µM; in the data active = inhibition mostly above about 28%, no sharp cut-off; inactive = mostly below about 43%
Pf growth 96h: inhibits malaria parasite growth, 96 h | 320,000 compounds, 6.9% hits | Potency, µM (doses to about 28.7 µM), usual class: inhibitors | AID 504834 | P. falciparum luciferase reporter growth, 96 h
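P. falciparum expressing integrated firefly luciferase, in erythrocytes at 2% hematocrit, 0.05% parasitemia, incubated with compounds 96 h at 37 C, 5% CO2. Growth inhibition read as loss of luminescence; two-generation exposure targets delayed-death apicoplast inhibitors.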
Giardia FBPA inh: Giardia lamblia aldolase inhibition; purified Giardia FBPA; AID 2451; Potency, µM (titrated, usually from 59.6 µM), usual class: inhibitors; 290,000 compounds, 0.71% hits; A8B2U2; note: nearly all actives have a fitted effect of over 55% in size
Target sequence (A8B2U2 whole entry, looked up): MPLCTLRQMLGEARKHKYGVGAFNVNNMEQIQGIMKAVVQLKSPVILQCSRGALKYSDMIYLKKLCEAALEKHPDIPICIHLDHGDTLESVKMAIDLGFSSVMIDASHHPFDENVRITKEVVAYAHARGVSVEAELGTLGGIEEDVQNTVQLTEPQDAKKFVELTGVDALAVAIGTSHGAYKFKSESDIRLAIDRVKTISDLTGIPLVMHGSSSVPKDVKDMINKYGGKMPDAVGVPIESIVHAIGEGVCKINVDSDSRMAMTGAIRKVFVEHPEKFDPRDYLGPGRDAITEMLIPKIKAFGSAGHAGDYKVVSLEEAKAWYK
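Giardia FBPA (40 nM reagent) was preincubated 10 min at RT with compound (up to 57.5 uM final), then substrate plus GAPDH/TPI/NAD/arsenate coupling system with diaphorase/resazurin was added; resorufin fluorescence (525/598 nm) was read after 20 min.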
CHX counter: counter-screen hit for Shiga toxin inhibitors, cycloheximide; cell reporter, cycloheximide protein synthesis inhibition counterscreen; max response, %; 300,000 compounds, 12% hits; in the data active = max response mostly above about 13%, no sharp cut-off; inactive = mostly below about 14%; note: read at 38.3 µM for the half of the compounds with a filed dose
Of the large screens only hits and unclear results are named; the others gave an inactive call. Unless noted, calls come from the whole dose curve; as a rule, active = well fitted curve in the direction sought with a large enough effect; inconclusive = small, poorly fitted or top-dose-only effect, or another doubt; inactive = no such curve, though single readings can be large; an effect the other way counts as inactive or inconclusive.

COc1ccc(NC(=O)c2cccnn2)cc1	Shiga inhibitor 29, Pf growth 96h inconclusive, CHX counter 24
CN(C)C(CNC(=O)c1ccc(C2SCCS2)cc1)c1ccccc1 (centres undefined)	Pf growth 48h inconclusive, Shiga inhibitor 54.5, CHX counter 35.3
CCn1ncc(Br)c1C(=O)Nc1cc(C)cc(C)c1	none
CCN(CC)CCCN1C(=O)C(=O)/C(=C(/O)c2ccc3c(c2)CC(C)O3)C1c1ccncc1 (centres undefined)	Pf growth 96h inconclusive
Cc1cc(C)cc(N(C(=O)c2csnn2)C(C(=O)NC2CCCCC2)c2ccccn2)c1 (centres undefined)	Pf growth 48h inconclusive
COc1cc(OC)cc(C(=O)NC(C(=O)NCCN(C)C)C23CC4CC(CC(C4)C2)C3)c1 (centres undefined)	Pf growth 48h inconclusive
O=C(/C=C1\SC(=O)N(CC(=O)Nc2ccc(Cl)cc2)C1=O)Nc1ccc(F)cc1	none
C=CC(C)(O)CCCC(C)CCCC(C)CCCC(C)C (centres undefined)	Pf growth 96h inconclusive (no result: NS1 inh, Shiga inhibitor, CHX counter)
N#Cc1nc(COc2ccc(Cl)cc2)oc1NCc1ccc2c(c1)OCO2	Pf growth 96h 10µM (no result: Pf growth 48h)
Cc1ccc(Cn2nnc3c(=O)[nH]c(C4CCN(S(=O)(=O)c5ccc(C)cc5)CC4)nc32)cc1	NS1 inh inconclusive (no result: Pf growth 48h)
Cc1ccc(NC(=O)COC(=O)Cc2csc(-c3cccc(F)c3)n2)cc1C	none
COC(=O)c1ccc(C23CC4(C2)[C@H](CN(Cc2ccc(C(F)(F)F)cc2)[C@@H]4c2ccccc2)C3c2ccc(Cl)nc2)cc1 (some centres undefined)	Pf growth 48h 5.22µM, Pf growth 96h 11.7µM
CC1(C)Cc2c(C#N)c(N3CCN(C(=O)c4ccccc4)CC3)nc(Cc3ccccc3)c2CO1	Pf growth 48h inconclusive (no result: Pf growth 96h)
O=P(OC1CCCCC1)(OC1CCCCC1)C(O)c1c(Cl)cccc1Cl (centres undefined)	Pf growth 48h 10µM, Pf growth 96h 5.2µM
N=C(N)SCCc1ccc(CCSC(=N)N)cc1	none (no result: Pf growth 48h, Shiga inhibitor, Pf growth 96h, CHX counter)
CS(=O)(=O)c1ccc(S(=O)CC(=O)OCc2ccccc2)c([N+](=O)[O-])c1 (centres undefined)	Pf growth 96h inconclusive, Giardia FBPA inh inconclusive, CHX counter 11 (no result: NS1 inh)
CCc1sc(NC(=O)COC)nc1-c1ccccc1	none
CCC(=O)N(CC(=O)Nc1sc(C)c(C)c1C(N)=O)C1CCCC1	none (no result: NS1 inh)
Nc1ccc(N=Nc2ccc(N)cc2)cc1	CHX counter 33 (no result: NS1 inh)
Cc1cc(Nc2nc3ccccc3nc2Cl)n(-c2ccc([N+](=O)[O-])cc2)n1	Pf growth 96h 1µM (no result: Pf growth 48h)
COC(=O)c1cccc(C23CC4(C2)[C@H](CN(CC2CCCCC2)[C@@H]4c2ccccc2)C3c2ccc(Cl)nc2)c1 (some centres undefined)	none (no result: Pf growth 48h, NS1 inh, Shiga inhibitor, Pf growth 96h, CHX counter)
CN1CCc2nc3sc(C(=O)C45CC6CC(CC(C6)C4)C5)c(N)c3cc2C1	Pf growth 48h 9.3µM, NS1 inh inconclusive, Pf growth 96h 2.6µM
CCC(=O)N(CCC(c1ccco1)c1ccccc1OC)Cc1cccs1 (centres undefined)	Pf growth 96h 10.4µM (no result: Pf growth 48h)
COc1ccc(C(=O)N(CC(=O)Nc2sc(C)c(C)c2C(N)=O)C2CCCC2)cc1	Pf growth 48h inconclusive, CHX counter 22.9
Cc1cnc(-c2nnc(N(C)C(=O)c3cccnc3)s2)cn1	Pf growth 96h inconclusive
Cc1nnc(N2C(=O)C(=O)/C(=C(\O)c3ccc4c(c3)CC(C)O4)C2c2ccccc2)s1 (centres undefined)	NS1 inh inconclusive, Shiga inhibitor 49.7, Pf growth 96h inconclusive, CHX counter 24.7 (no result: Giardia FBPA inh)
O=C(COC(=O)c1ccccc1C(=O)N1CCN(c2ccccc2)CC1)Nc1ccccc1	Pf growth 48h 4.15µM
Cc1ccc(NC(=O)CCS(=O)(=O)c2ccc3c(c2)NC(=O)C(C)S3)nc1 (centres undefined)	Pf growth 96h inconclusive (no result: Giardia FBPA inh)
Cc1ccc(C2=NNC(c3cccc(F)c3)S2)cc1 (centres undefined)	Pf growth 96h 12µM (no result: NS1 inh)
Cc1cccn2c(=O)c3cc(C(=O)NCC4CCCO4)c(=N)n(CCc4ccccc4)c3nc12 (centres undefined)	Pf growth 48h 4.7µM, Pf growth 96h inconclusive (no result: Giardia FBPA inh)
CSc1scc2c1-c1nc(SCC(=O)C(C)(C)C)ncc1CC2	Pf growth 48h 9.3µM, Pf growth 96h 9.3µM
C/C(=N\Nc1nc2c(s1)CCCC2)c1ccc(Cl)cc1	Pf growth 48h inconclusive, Shiga inhibitor 116, Pf growth 96h inconclusive, Giardia FBPA inh inconclusive, CHX counter 83
N#CCS(=O)(=O)c1ccccc1	Pf growth 96h inconclusive
CC1CCCCN1C(=O)c1ccc(CS(=O)(=O)Cc2ccccc2)cc1 (centres undefined)	Pf growth 96h inconclusive
CNC(=O)c1cccc(NC(=O)c2cc(-c3ccccc3)nc3c2cnn3C(C)C)c1	Pf growth 48h 4.65µM, Pf growth 96h inconclusive (no result: NS1 inh, Shiga inhibitor, Giardia FBPA inh, CHX counter)
COc1cccc(NC(=O)c2cccnn2)c1	Pf growth 96h inconclusive, CHX counter 21
O=C1OCC2=C1C(c1ccc3c(c1)OCO3)Sc1ccccc1N2 (centres undefined)	none (no result: Pf growth 96h)
CCc1ccccc1NC(=O)N1CCCc2ccccc21	Shiga inhibitor 59, CHX counter 43
O=C(COC(=O)c1ccccc1C(=O)N1CCN(c2ccccc2)CC1)Nc1ccc(F)cc1	none (no result: Pf growth 96h)
O=C(CNc1ccccc1F)Nc1cccc2ccccc12	none
Cc1cc(NC(=O)C2CCCC2)nc2c1c(=O)oc1ccccc12	none
CCOC(=O)CSc1nc2sc3c(c2c(=O)n1-c1ccccc1)CCN(C)C3	Pf growth 48h 4.7µM (no result: Shiga inhibitor)
CC1(C)Cc2c(C#N)c(N3CCOCC3)nc(-c3ccccc3)c2CO1	Pf growth 48h 10.4µM, Pf growth 96h inconclusive
Cc1ccc(C(=O)Nc2ccc3c(c2)OCCO3)c(Cl)c1	none
CC1Cc2cc(/C(O)=C3\C(=O)C(=O)N(Cc4ccncc4)C3c3ccccc3F)ccc2O1 (centres undefined)	Pf growth 96h inconclusive (no result: Giardia FBPA inh)
O=C(Nc1ccc(-n2cccn2)cc1)C1CCCCN1Cc1cccc2cccnc12 (centres undefined)	Pf growth 48h inconclusive, Pf growth 96h inconclusive, CHX counter 24
